In PubChem BioAssay (NCI):
Compounds without any hit were thinned out: in the full panel of roughly 79,000, 15% have a hit. Activity calls are given as the source filed them. Rule as the data show it: active = growth inhibition above about 70%; inactive = the rest.

Tests used:
[1] = NCI Yeast Anticancer Drug Screen. Data for the mec2-1 strain (AID 157); conditions: S. cerevisiae mec2-1 strain, active compounds read high
Summary of the method: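 Each compound was tested on mec2-1 yeast, a strain altered in DNA damage repair or cell cycle control. Growth inhibition is reported relative to vehicle.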

[2] = NCI Yeast Anticancer Drug Screen. Data for the rad14 strain (AID 159);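 also: 0% = growth of vehicle-treated control cultures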; conditions: S. cerevisiae rad14 strain growth inhibition, active compounds read high
Summary of the method: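 Readout: yeast growth inhibition, referenced to vehicle-only cultures. Strain bears a defined alteration in DNA damage repair.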

[3] = NCI Yeast Anticancer Drug Screen. Data for the sgs1 mgt1 strain (AID 161);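 also: 0% = growth of cultures given vehicle only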; conditions: S. cerevisiae sgs1 mgt1 strain, active compounds read high
Summary of the method: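 Genetically altered yeast, compound exposure, growth inhibition relative to vehicle.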

[4] = NCI Yeast Anticancer Drug Screen. Data for the CLN2oe strain (AID 163);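 also: 0% = growth of vehicle-only control cultures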; conditions: S. cerevisiae CLN2oe strain, active compounds read high
Summary of the method: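 First, the altered yeast strain was treated with each compound; second, its growth was measured; finally, inhibition was derived by comparison with vehicle controls.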

[5] = NCI Yeast Anticancer Drug Screen. Data for the cln2 rad14 strain (AID 165);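 also: 0% = growth equal to vehicle treated cultures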; conditions: S. cerevisiae cln2 rad14 strain, active compounds read high
Summary of the method: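 Test compounds were added to cln2 rad14 yeast cultures; inhibition of growth was then determined by comparison with vehicle treatment.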

[6] = NCI Yeast Anticancer Drug Screen. Data for the bub3 strain (AID 167); conditions: S. cerevisiae bub3 mutant strain, active compounds read high
Summary of the method: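 Part of a panel of yeast mutants defective in DNA damage repair or cell cycle regulation. Each strain is grown with compound, and inhibition is calculated relative to solvent-treated cultures.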

[7] = NCI Yeast Anticancer Drug Screen. Data for the mlh1 strain (AID 171);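 also: 0% = growth of vehicle-treated control cultures of the same strain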; conditions: S. cerevisiae mlh1 strain growth inhibition, active compounds read high
Summary of the method: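 Inhibition values reflect reduced yeast growth in the presence of compound, referenced to vehicle controls, using a strain chosen for its alteration in DNA repair or cell cycle control.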

[8] = NCI Yeast Anticancer Drug Screen. Data for the sgs1 strain (AID 173);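 also: 0% = growth of vehicle-only control cultures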; conditions: S. cerevisiae sgs1 mutant, active compounds read high
Summary of the method: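 Vehicle-treated cultures served as reference for growth inhibition of a yeast strain altered in DNA damage repair or cell cycle control after compound exposure.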

[9] = NCI Yeast Anticancer Drug Screen. Data for the mlh1 rad18 strain (AID 175); conditions: S. cerevisiae mlh1 rad18 strain growth inhibition, active compounds read high
Summary of the method: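 Inhibition values reflect reduced growth of mutant yeast versus vehicle-treated controls following compound exposure; the mutations affect DNA damage repair.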

[10] = NCI Yeast Anticancer Drug Screen. Data for the rad52 strain (AID 147);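 also: 0% = growth of vehicle-treated control cultures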; conditions: S. cerevisiae rad52 mutant growth inhibition, active compounds read high
Summary of the method: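 Inhibition of yeast growth, referenced to vehicle controls, was the measured output for a strain with defective DNA damage repair.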

[11] = NCI Yeast Anticancer Drug Screen. Data for the wt1 strain (AID 149);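 also: 0% = growth of vehicle-treated wt1 cultures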; conditions: S. cerevisiae wt1 strain (SPY 50644) growth inhibition, active compounds read high
Summary of the method: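 The wt1 strain was treated with compounds, and growth was compared with vehicle-treated cultures to give inhibition.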

[12] = NCI Yeast Anticancer Drug Screen. Data for the rad50EPP+ strain (AID 151);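 also: 0% = growth of vehicle-treated control cultures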; conditions: S. cerevisiae rad50 mutant strain, active compounds read high
Summary of the method: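 Genetically defined yeast (rad50EPP+, DNA damage repair alteration) is grown with compound, and inhibition of growth is expressed relative to vehicle-treated controls.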

[13] = NCI Yeast Anticancer Drug Screen. Data for the mgt1 strain (AID 153); conditions: S. cerevisiae mgt1 mutant growth inhibition, active compounds read high
Summary of the method: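 In the mgt1 strain, test compounds were added and growth inhibition was determined relative to vehicle-treated controls.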

[14] = NCI Yeast Anticancer Drug Screen. Data for the rad50 strain (AID 155);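 also: 0% = growth of vehicle-only cultures of the same strain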; conditions: S. cerevisiae rad50 strain growth inhibition, active compounds read high
Summary of the method: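 Cells are treated with compound, grown, and their growth is then scored against vehicle-only cultures of the same repair-deficient yeast strain.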

[15] = NCI Yeast Anticancer Drug Screen. Data for the wt2 strain (AID 169);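 also: 0% = growth of vehicle-treated yeast cultures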; conditions: S. cerevisiae wt2 strain growth inhibition, active compounds read high
Summary of the method: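 The panel's yeast strains carry defined changes in DNA repair or cell cycle genes. Each strain is grown with compound, and growth loss is scored relative to vehicle.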

[16] = NCI Yeast Anticancer Drug Screen. Data for the rad18 strain (AID 177); conditions: S. cerevisiae rad18 mutant growth inhibition, active compounds read high
Summary of the method: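 Steps: expose repair-mutant yeast to compound; measure growth; express as inhibition relative to vehicle control.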

[17] = at 5.0 µM (retest, dose inferred, filed as 0.5)
[18] = at 50.0 µM (retest, dose inferred, filed as 5.0)

Measured: growth inhibition

Cc1ccc(-c2ccc(Nc3c4ccccc4nc4ccccc34)cc2)cn1
active: [1]; at 33.0 µM 86% | [1]; [18] 98% | [1]; at 50.0 µM 90.4% | [1]; at 100.0 µM 84% | [2]; at 33.0 µM 75% | [3]; [18] 75% | [3]; at 50.0 µM 80.2% | [4]; at 33.0 µM 85% | [4]; at 100.0 µM 73% | [5]; [18] 70% | [6]; at 33.0 µM 79% | [6]; [18] 84% | [7]; at 33.0 µM 88% | [7]; at 100.0 µM 72% | [8]; at 33.0 µM 94% | [8]; at 100.0 µM 88% | [9]; [18] 89% | [9]; at 50.0 µM 90.1%
inactive: [1]; [17] 9% | [1]; at 11.0 µM 11% | [2]; at 1.2 µM -27% | [2]; at 3.7 µM -19% | [2]; at 11.0 µM -4% | [2]; at 100.0 µM 59% | [3]; [17] 8% | [4]; at 1.2 µM 15% | [4]; at 3.7 µM 19% | [4]; at 11.0 µM 29% | [5]; [17] 37% | [5]; at 50.0 µM 58.6% | [6]; at 1.2 µM -5% | [6]; at 3.7 µM -45% | [6]; [17] 5% | [6]; at 11.0 µM -12% | [6]; at 50.0 µM 25.5% | [6]; at 100.0 µM 36% | [7]; at 1.2 µM 5% | [7]; at 3.7 µM 2% | [7]; at 11.0 µM 18% | [8]; at 1.2 µM 3% | [8]; at 3.7 µM 6% | [8]; at 11.0 µM 44% | [9]; [17] 16%

COc1ccc2nc3cccc([N+](=O)[O-])c3c(NCCN(CCO)CCO)c2c1
active: [10]; at 1.2 µM 75% | [10]; at 3.7 µM 92% | [10]; at 11.0 µM 94% | [10]; at 33.0 µM 96% | [10]; at 100.0 µM 96% | [11]; at 33.0 µM 73% | [11]; at 100.0 µM 77% | [12]; at 33.0 µM 78% | [12]; at 100.0 µM 94% | [13]; at 33.0 µM 71% | [13]; at 100.0 µM 75% | [14]; at 3.7 µM 81% | [14]; at 11.0 µM 91% | [14]; at 33.0 µM 94% | [14]; [18] 96% | [14]; at 50.0 µM 81.2% | [14]; at 100.0 µM 94% | [1]; at 3.7 µM 82% | [1]; at 11.0 µM 95% | [1]; at 33.0 µM 97% | [1]; [18] 97% | [1]; at 50.0 µM 86.2% | [1]; at 100.0 µM 97% | [2]; at 1.2 µM 84% | [2]; at 3.7 µM 96% | [2]; at 11.0 µM 98% | [2]; at 33.0 µM 98% | [2]; at 100.0 µM 98% | [3]; [17] 78% | [3]; [18] 94% | [4]; at 100.0 µM 91% | [5]; [17] 81% | [5]; [18] 96% | [5]; at 50.0 µM 83.2% | [6]; [18] 86% | [6]; at 100.0 µM 96% | [15]; at 100.0 µM 93% | [8]; at 1.2 µM 80% | [8]; at 3.7 µM 90% | [8]; at 11.0 µM 93% | [8]; at 33.0 µM 95% | [8]; at 100.0 µM 96% | [9]; [18] 97% | [9]; at 50.0 µM 74.5% | [16]; at 1.2 µM 94% | [16]; at 3.7 µM 96% | [16]; at 11.0 µM 96% | [16]; at 33.0 µM 95% | [16]; at 100.0 µM 95%
inactive: [11]; at 1.2 µM -2% | [11]; at 3.7 µM 6% | [11]; at 11.0 µM 31% | [12]; at 1.2 µM 3% | [12]; at 3.7 µM 13% | [12]; at 11.0 µM 44% | [13]; at 1.2 µM -3% | [13]; at 3.7 µM 2% | [13]; at 11.0 µM 29% | [14]; at 1.2 µM 43% | [14]; [17] 42% | [1]; at 1.2 µM 14% | [1]; [17] 13% | [3]; at 50.0 µM 69.5% | [4]; at 1.2 µM -5% | [4]; at 3.7 µM -5% | [4]; at 11.0 µM 11% | [4]; at 33.0 µM 61% | [6]; at 1.2 µM -13% | [6]; at 3.7 µM -18% | [6]; [17] -41% | [6]; at 11.0 µM -2% | [6]; at 33.0 µM 52% | [6]; at 50.0 µM 43.6% | [15]; at 1.2 µM -2% | [15]; at 3.7 µM -1% | [15]; at 11.0 µM 11% | [15]; at 33.0 µM 53% | [9]; [17] 68%

COc1ccccc1N=NC(C(=O)c1ccccc1)C(=O)c1ccccc1
inactive: [10]; at 1.2 µM 3% | [10]; at 3.7 µM 22% | [10]; at 11.0 µM 16% | [11]; at 1.2 µM 6% | [11]; at 3.7 µM 3% | [11]; at 11.0 µM 13% | [12]; at 1.2 µM -47% | [12]; at 3.7 µM -21% | [12]; at 11.0 µM 1% | [12]; at 33.0 µM 17% | [12]; at 100.0 µM 62% | [13]; at 1.2 µM -29% | [13]; at 3.7 µM -24% | [13]; at 11.0 µM 4% | [14]; at 1.2 µM -50% | [14]; at 3.7 µM -50% | [14]; [17] 34% | [14]; at 11.0 µM -16% | [1]; at 1.2 µM -57% | [1]; at 3.7 µM -31% | [1]; [17] -3% | [1]; at 11.0 µM -25% | [2]; at 1.2 µM -33% | [2]; at 3.7 µM -29% | [2]; at 11.0 µM -14% | [3]; [17] 22% | [4]; at 1.2 µM 16% | [4]; at 3.7 µM -5% | [4]; at 11.0 µM -4% | [5]; [17] 10% | [6]; at 1.2 µM 4% | [6]; at 3.7 µM -17% | [6]; [17] 5% | [6]; at 11.0 µM 17% | [15]; at 1.2 µM -10% | [15]; at 3.7 µM 5% | [15]; at 11.0 µM -6% | [7]; at 1.2 µM -25% | [7]; at 3.7 µM -27% | [7]; at 11.0 µM -1% | [9]; [17] -7% | [16]; at 1.2 µM -5% | [16]; at 3.7 µM 10% | [16]; at 11.0 µM 9%
active: [10]; at 33.0 µM 97% | [10]; at 100.0 µM 97% | [11]; at 33.0 µM 96% | [11]; at 100.0 µM 96% | [13]; at 33.0 µM 96% | [13]; at 100.0 µM 98% | [14]; at 33.0 µM 96% | [14]; [18] 96% | [14]; at 50.0 µM 93.4% | [14]; at 100.0 µM 96% | [1]; at 33.0 µM 91% | [1]; [18] 96% | [1]; at 50.0 µM 94.5% | [1]; at 100.0 µM 97% | [2]; at 33.0 µM 98% | [2]; at 100.0 µM 97% | [3]; [18] 95% | [3]; at 50.0 µM 93.7% | [4]; at 33.0 µM 94% | [4]; at 100.0 µM 97% | [5]; [18] 95% | [5]; at 50.0 µM 88.8% | [6]; at 33.0 µM 95% | [6]; [18] 97% | [6]; at 50.0 µM 92.5% | [6]; at 100.0 µM 97% | [15]; at 33.0 µM 92% | [15]; at 100.0 µM 97% | [7]; at 33.0 µM 94% | [7]; at 100.0 µM 96% | [9]; [18] 97% | [9]; at 50.0 µM 92.5% | [16]; at 33.0 µM 96% | [16]; at 100.0 µM 98%
